# Experimental data reported in ChEMBL document CHEMBL4513216, “Probing the Open Global Health Chemical Diversity Library for Multistage-Active Starting Points for Next-Generation Antimalarials” (ACS Infect Dis, 2020).
# In all, about 69,000 compounds went through this assay and about 8,600 (12%) showed an effect of 50% or more. Shown is part of a subset that was picked to be rich in strong results.
# System: Plasmodium berghei
# Test: Screen against P. berghei liver stage (PbLuc), transformed with Luciferase, at 10uM
# Format: functional, HepG2
# Settings: tested at 10 uM
row,SMILES,INHIBITION [%]
1,Cc1cccc(CO[C@H]2CN(c3nnc(C)s3)[C@@H]3CCCO[C@H]23)n1,22.2
2,CN1CCN(CCc2ncnn2-c2ccc3c(c2)OCO3)CC1,89.9
3,CCC1CN(C)c2ccccc2CN1C(=O)Nc1ccccc1OC (centres undefined),63.5
4,Cn1cc(C[C@H]2[C@H](O)CCN2CC2CCOCC2)cn1,6.6
5,CN(C)C(=O)CCNC(=O)NCc1ccc(Br)cc1Cl,47.6
6,CN(CC1CC1)c1ccc2ccc(C(=O)NCCc3ccccc3)cn12,38.3
7,CCc1ccc(C2NCCc3cc4c(cc32)OCCO4)cc1 (centres undefined),51.5
8,CC(C)c1noc(CCC(=O)NC(C)c2nnc3n2CCCCC3)n1 (centres undefined),11.8
9,Cc1nnc(CN2CCN(CCOc3ccccc3C#N)CC2)n1C,21.2
10,CSc1ncnc(NCc2ccco2)c1C#N,9
11,CN(C)C(=O)c1n[nH]c2c1CCN(Cc1nccs1)C2,-53.6
12,Cc1ccc(N2CCC(C(O)Cc3ccccc3)CC2)nn1 (centres undefined),-2.97
13,CCC(CN1CCCCC1)NC(=O)C1(c2cccc(F)c2)CC1 (centres undefined),28.7
14,O=C(NCc1cccnc1N1CCCC(O)C1)c1ccc2[nH]nnc2c1 (centres undefined),18.6
15,c1coc(-c2nc(CN3CCCC(Cn4cncn4)C3)cs2)c1 (centres undefined),16.8
16,CC(=O)NC1CCCc2c1[nH]c1ccc(F)cc21 (centres undefined),62.4
17,COc1ccc(CN2CC[C@@H](O)[C@@H]2Cc2cnn(C)c2)cc1,33.4
18,NC(=O)Nc1cccc(Oc2ccccn2)c1,-1.58
19,OC1(CNCCCN2CCc3ccccc32)CCNC1 (centres undefined),30.7
20,O=C(c1ncccc1O)N1CCN(Cc2ccco2)C(CCO)C1 (centres undefined),17
21,CCNC(=O)CNS(=O)(=O)c1cc(Br)ccc1F,53.6
22,CN(C(=O)CCNC(=O)NC1CCCCC1)c1ccccc1,27.6
23,CCc1nc(C)c(C(=O)NCCNc2ncccc2C#N)s1,2.3
24,CN1C(=O)c2cccc(NC(=O)c3ccc4c(c3)OCCO4)c2C1=O,8.46
25,Cc1ccc(N2CCC3(CCN(Cc4nccs4)CC3)CC2)nn1,26.5
26,Cc1ccc(S(=O)(=O)NC(=O)CCc2ccccc2)cc1N(C)C,12.589
27,CCc1nccn1CC(=O)Nc1cccc(N2CCCC2)c1,74.55

row,SMILES,INHIBITION [%]
1,O=C(C1=CCCC1)N1CCC2(CC1)CC(Oc1cccnc1)CO2 (centres undefined),41.3
2,COc1ccc(CN(C)c2nc3c(cnn3C)c(=O)[nH]2)c(OC)c1,73.8
3,Cc1cccc(OCCC(=O)N(C)CCNS(C)(=O)=O)c1C,7.11
4,CC(C)N1CCC2(CC1)CC(NS(C)(=O)=O)c1ccccc1O2 (centres undefined),-12.2
5,Cc1ncsc1C(=O)OCCN1CCCc2ccccc21,41.3
6,CCOCC1CN(C(=O)c2cscn2)Cc2cn(C)nc21 (centres undefined),17.1
7,CC(=O)N1CCCC1c1cc(N2CCN(CC3CC3)CC2)cc(C)n1 (centres undefined),45.6
8,O=C(CCN1CCc2c(ncn2C2CC2)C1)NC1CCCC1,-45.6
9,CC(=O)N(C)Cc1cccc(NC(=O)CCCc2nc(C(C)C)no2)c1,-32.9
10,Cc1cc(C)n(C2CCN(Cc3c(-c4cc(C)on4)nn(C)c3Cl)C2)n1 (centres undefined),28.5
11,CCC(C)Oc1ccc(CNCCNS(C)(=O)=O)cc1Cl (centres undefined),60.2
12,CC(C)OC[C@H]1CCC[C@]12CN(S(=O)(=O)c1cccs1)CCO2,45.2
13,Cc1cc(C(=O)N2C[C@@H]3CC[C@H]2CN(Cc2ccccn2)C3)nc(C)n1,4.59
14,Cc1ccc(-c2n[nH]cc2CNCC2CCN(CC(F)(F)F)C2)o1 (centres undefined),27.5
15,COc1ccc(C(=O)N(Cc2cnn(C)c2)C(C)C)cc1OC(F)F,33.3
16,N#Cc1ccc(Nc2nc3c(s2)C(=O)CN(CC2CC2)C3)cc1,-15.2
17,Cc1ncccc1CNCC1CCc2nnc(C(C)C)n2C1 (centres undefined),29.8
18,CCc1n[nH]c(C2CN(C(=O)CCn3ccccc3=O)CCO2)n1 (centres undefined),-22.9
19,CCn1cc(NC(=O)NCC(O)COc2cccc(F)c2)cn1 (centres undefined),23.2
20,CCCNC(=O)C1CCN(CC(O)c2ccc(C(F)(F)F)cc2)CC1 (centres undefined),51.6
21,CN1CCCC(CNS(=O)(=O)N2CCc3ccccc3C2)C1 (centres undefined),57.8
22,CN1CCN(Cc2cnc3n2CCN(C(=O)c2ccncc2)C3)CC1,42.7
23,O=C(c1ccc(F)cc1)N1C[C@H]2CCC[C@@]2(COCc2ccccn2)C1,40.9
24,Cc1c(C(=O)NS(=O)(=O)c2ccsc2)cnn1CC(C)C,53.8
25,COc1ccc(C)cc1CN(C)CC(N)=O,-33.4
26,O=C(CC1CC1)NCc1cn2c(n1)CN(C(=O)c1cccnc1)CC2,-5.69
27,CC(C)CC(CC(C)C)NC(=O)c1ccn(C)c(=O)c1,1.51
